# The whole screen tested about 39,000 compounds, of which about 1,500 (3.8%) were called active. Many of the other results were omitted from the sample, so actives are more common in it than they were.
# Test system: HSkMC (human skeletal muscle cells)
# Test: cytotoxicity call (relative viability < 0.9)
# Settings: 10 µM
row,SMILES,cytotoxicity call
1,C[C@H]1CN([C@@H](C)CO)C(=O)c2cccc(NC(=O)Nc3ccccc3)c2O[C@H]1CN(C)Cc1ccc(C(=O)Nc2ccccc2N)cc1,active
2,C[C@@H]1CCCCO[C@H](CN(C)C(=O)Nc2ccc(C(F)(F)F)cc2)[C@@H](C)CN([C@@H](C)CO)C(=O)c2cc(NC(=O)CCC(F)(F)F)ccc2O1,inactive
3,C[C@@H]1CN([C@@H](C)CO)C(=O)c2cccc(NC(=O)C3CCCCC3)c2O[C@H]1CN(C)Cc1ccc(C(F)(F)F)cc1,inactive
4,CO[C@H]1O[C@H](CO)[C@@H](OC(=O)Nc2cccc(F)c2)[C@@H]2OC(=O)[C@H](Cc3cccc(Br)c3)C/C=C/C[C@@H](Cc3cccc(Br)c3)C(=O)O[C@@H]12,inactive
5,C[C@H](CO)N1C[C@H](C)[C@@H](CN(C)S(=O)(=O)c2ccccc2F)Oc2cc(-c3ccncc3)ccc2S1(=O)=O,inactive
6,C[C@H](CO)N1C[C@H](C)[C@@H](CN(C)C(=O)Nc2ccc(F)cc2)Oc2ccc(NC(=O)C3CC3)cc2CC1=O,inactive
7,Cc1noc(C)c1NC(=O)N(C)C[C@@H]1Oc2ccc(NS(=O)(=O)c3cccs3)cc2CC(=O)N([C@@H](C)CO)C[C@H]1C,inactive
8,C[C@H]1CN([C@@H](C)CO)C(=O)c2cccc(NC(=O)Nc3ccc(C(F)(F)F)cc3)c2O[C@@H]1CN(C)C(=O)Nc1ccc(F)cc1,inactive
9,COc1ccc2c3c([nH]c2c1)[C@@H](CO)N(CC1CCCC1)C[C@]13CCN(CC1)C(=O)c1ccc(cc1)F,active
10,C[C@@H]1CCCCO[C@@H](CN(C)Cc2ccc(C(F)(F)F)cc2)[C@@H](C)CN([C@@H](C)CO)C(=O)c2cc(NC(=O)Nc3ccc4c(c3)OCO4)ccc2O1,inactive
11,C[C@@H]1CCCCO[C@@H](CN(C)CC2CCCCC2)[C@@H](C)CN([C@@H](C)CO)C(=O)c2cc(NC(=O)CCCN(C)C)ccc2O1,inactive
12,CCn1ncc(Br)c1CN,inactive
13,CNC1CCC(c2ccc(Cl)c(Cl)c2)c2ccccc21.Cl (configuration not stated),active
14,CC(C)NC(=O)N(C)C[C@@H]1Oc2ccc(NS(=O)(=O)c3cn(C)cn3)cc2CC(=O)N([C@H](C)CO)C[C@@H]1C,inactive
15,CCOC(=O)[C@H]1C/C=C/C[C@H](C(=O)OCC)C(=O)O[C@H]2[C@@H](OC)O[C@H](COC(=O)NCCCCCC(=O)NO)[C@@H](OC(=O)Nc3ccccc3)[C@@H]2OC1=O,inactive
16,C[C@@H]1CN([C@@H](C)CO)C(=O)c2cc(NS(=O)(=O)c3ccccc3)ccc2O[C@@H](C)CCCCO[C@@H]1CN(C)C(=O)Nc1ccc(C(F)(F)F)cc1,active
17,C[C@H](CO)N1C[C@H](C)[C@H](CN(C)Cc2ccc(C(=O)O)cc2)Oc2ccc(NC(=O)c3ccncc3)cc2CC1=O,inactive
18,COc1ccc(O)cn1,inactive
19,Cc1ccc(S(=O)(=O)Nc2ccc3c(c2)C(=O)N([C@@H](C)CO)C[C@@H](C)[C@H](CN(C)CC2CCCCC2)OCCCC[C@H](C)O3)cc1,inactive
20,COc1ccccc1C#Cc1cnc2c(c1)C(=O)N([C@@H](C)CO)C[C@@H](C)[C@H](CN(C)S(=O)(=O)c1cn(C)cn1)O2,inactive
21,C[C@@H]1O[C@@H](O[C@H]2[C@H](O[C@H]3[C@H](O)[C@@H](O[C@@H]4O[C@H](CO)[C@@H](O[C@@H]5O[C@H](CO)[C@H](O)[C@H]5O)[C@H](O)[C@H]4O)[C@H](O[C@H]4CC[C@]5(C)[C@H]6CC[C@]78OC[C@@]9(CCC(C)(C)C[C@@H]97)[C@H](O)C[C@@]8(C)[C@]6(C)CC[C@H]5C4(C)C)O[C@@H]3C(=O)O)O[C@H](CO)[C@H](O)[C@@H]2O)[C@H](O)[C@H](O)[C@H]1O,inactive
22,Oc1ccc(Cl)c2cccnc12 [listing 2 of 2 here],inactive
23,COc1ccc(S(=O)(=O)N(C)C[C@H]2Oc3c(NC(=O)Nc4c(C)noc4C)cccc3C(=O)N([C@@H](C)CO)C[C@H]2C)cc1,inactive
24,Cc1nnc(SCC2=C(C(=O)[O-])N3C(=O)C(NC(=O)Cn4cnnn4)C3SC2)s1.[Na+] (configuration not stated),inactive

row,SMILES,cytotoxicity call
1,COc1ccc(NC(=O)Nc2ccc3c(c2)C(=O)N([C@H](C)CO)C[C@@H](C)[C@H](CN(C)Cc2ccc(C(F)(F)F)cc2)OCCCC[C@@H](C)O3)cc1,inactive
2,COc1ccc(S(=O)(=O)N(C)C[C@@H]2Oc3ccc(NS(=O)(=O)c4cn(C)cn4)cc3C(=O)N([C@H](C)CO)C[C@H]2C)cc1,inactive
3,CCc1nc2ccc(C(=O)Nc3cccc(OCC(=O)N(C)C)c3)cn2c1N(C)Cc1cc2ccccc2s1,inactive
4,C[C@H](CO)N1C[C@H](C)[C@@H](CN(C)Cc2ccc3c(c2)OCO3)Oc2ncc(Br)cc2C1=O,inactive
5,O=C(C[C@@H]1CC[C@H]2[C@@H](COC[C@@H](O)CN2S(=O)(=O)c2ccc(Oc3ccccc3)cc2)O1)NC1CCC1,inactive
6,C[C@@H]1CCCCO[C@H](CN(C)Cc2ccccc2)[C@@H](C)CN([C@H](C)CO)C(=O)c2cc(NC(=O)Nc3ccc(C(F)(F)F)cc3)ccc2O1,active
7,O=C(O)c1cc(O)c(O)c(O)c1 [listing 2 of 2 here],active
8,COc1ccc(NC(=O)Nc2cccc3c2O[C@H](CN(C)Cc2ccc(C(F)(F)F)cc2)[C@@H](C)CN([C@@H](C)CO)C3=O)cc1,inactive
9,Cc1ccc(S(=O)(=O)Nc2ccc3c(c2)C(=O)N([C@H](C)CO)C[C@@H](C)[C@H](CN(C)C(=O)Nc2ccc(F)cc2)OCCCC[C@H](C)O3)cc1,active
10,Oc1ccc(Cl)c2cccnc12 [listing 1 of 2 here],active
11,C[C@H](CO)N1C[C@H](C)[C@@H](CN(C)Cc2ccc(Oc3ccccc3)cc2)Oc2ccc(NC(=O)Nc3ccc4c(c3)OCO4)cc2CC1=O,active
12,COc1ccccc1C#Cc1ccc2c(c1)O[C@@H](CN(C)Cc1cncnc1)[C@H](C)CN([C@@H](C)CO)S2(=O)=O,active
13,C[C@H]1CN([C@@H](C)CO)C(=O)Cc2cc(NS(=O)(=O)c3ccc(Cl)cc3)ccc2O[C@H]1CN(C)Cc1ccc(Oc2ccccc2)cc1,active
14,C[C@H]1CCCCO[C@@H](CN(C)C)[C@@H](C)CN([C@@H](C)CO)C(=O)c2cc(NS(=O)(=O)c3cn(C)cn3)ccc2O1,inactive
15,O=C(Nc1ccccc1)Nc1ccccc1,inactive
16,COc1cccc2c1C(=O)c1c(O)c3c(c(O)c1C2=O)CC(O)(C(=O)CO)CC3OC1CC(N)C(O)C(C)O1 (configuration not stated) [listing 1 of 2 here],inactive
17,COc1ccc(CN(C)C[C@@H]2Oc3ccc(NS(=O)(=O)c4cn(C)cn4)cc3CC(=O)N([C@@H](C)CO)C[C@H]2C)cc1,inactive
18,Cc1noc(C)c1NC(=O)Nc1cccc2c1O[C@@H](CN(C)C(=O)NC(C)C)[C@@H](C)CN([C@@H](C)CO)C2=O,inactive
19,C[C@H](CO)N1C[C@H](C)[C@H](CN(C)Cc2ccc3c(c2)OCO3)OCCCC[C@H](C)Oc2ccc(NC(=O)Nc3cccc4ccccc34)cc2C1=O,active
20,O=C(C[C@@H]1C=C[C@@H](NC(=O)c2ccc(F)cc2)[C@H](CO)O1)NCc1ccncn1,inactive
21,C[C@H]1CN([C@@H](C)CO)C(=O)c2cccc(NC(=O)c3ccc(-c4nccs4)cc3)c2O[C@@H]1CN(C)Cc1ccc(Cl)c(Cl)c1,active
22,NCC1(c2cccs2)CCCC1,inactive
23,COc1ccccc1C#Cc1cnc2c(c1)C(=O)N([C@H](C)CO)C[C@H](C)[C@@H](CN(C)C(=O)CC1CC1)O2,inactive
24,N=C1NC(=O)CS1,inactive

row,SMILES,cytotoxicity call
1,CCC(=O)OC(CC(=O)O)C[N+](C)(C)C.[Cl-] (configuration not stated),inactive
2,CCOC(=O)Cn1cnc2ccccc2c1=O,inactive
3,Cc1ccc(S[C@]2(C(=O)NCCCN(C)C)CC(=O)N(Cc3ccccc3C(F)(F)F)[C@@H]2c2ccc(CO)cc2I)cc1,inactive
4,CC[C@@H](C)N[C@H]1CCS(=O)(=O)C1,inactive
5,C[C@H](CO)N1C[C@H](C)[C@H](CN(C)C(=O)Nc2ccc(C(F)(F)F)cc2)OCCCC[C@H](C)Oc2ccc(NC(=O)C3CCCCC3)cc2C1=O,inactive
6,Clc1ccc(COC(Cn2ccnc2)c2ccc(Cl)cc2Cl)c(Cl)c1.O=[N+]([O-])O (configuration not stated),inactive
7,Cc1noc(C)c1S(=O)(=O)Nc1ccc2c(c1)CC(=O)N([C@@H](C)CO)C[C@H](C)[C@@H](CN(C)CC1CC1)O2,inactive
8,CO[C@@H]1CN(C)C(=O)c2ccc(NS(C)(=O)=O)cc2OC[C@H](C)N(C(=O)CN(C)C)C[C@@H]1C,inactive
9,CO[C@H]1/C=C\O[C@@]2(C)Oc3c(C)c(O)c4c(O)c(c(/C=N/N=C/N5CCCCC5)c(O)c4c3C2=O)NC(=O)/C(C)=C\C=C/[C@H](C)[C@H](O)[C@@H](C)[C@@H](O)[C@@H](C)[C@H](OC(C)=O)[C@@H]1C,active
10,COc1cccc2c1C(=O)c1c(O)c3c(c(O)c1C2=O)CC(O)(C(=O)CO)CC3OC1CC(N)C(O)C(C)O1 (configuration not stated) [listing 2 of 2 here],active
11,C[C@H](CO)N1C[C@H](C)[C@H](CN(C)Cc2ccc(Cl)c(Cl)c2)Oc2ccc(NS(=O)(=O)c3ccccc3)cc2C1=O,inactive
12,C[C@H]1CN([C@@H](C)CO)S(=O)(=O)c2ccc(C#CC3(O)CCCC3)cc2O[C@@H]1CN(C)C(=O)Cc1ccncc1,inactive
13,COCC(=O)N(C)C[C@H]1Oc2cc(C#C[C@H](C)O)ccc2S(=O)(=O)N([C@@H](C)CO)C[C@@H]1C,inactive
14,COC(=O)C1=C(C)NC(C)=C(C(=O)OCCCN2CCC(c3ccccc3)(c3ccccc3)CC2)[C@@H]1c1cccc([N+](=O)[O-])c1,active
15,C[C@@H]1CCCCO[C@@H](CN(C)C(=O)Nc2cccc3ccccc23)[C@@H](C)CN([C@H](C)CO)C(=O)c2cc(NC(=O)Nc3ccc(C(F)(F)F)cc3)ccc2O1,active
16,NC(=O)N1CCc2n[nH]c(C(=O)N3CCOCC3)c2C1,inactive
17,O=C(O)c1cc(O)c(O)c(O)c1 [listing 1 of 2 here],inactive
18,Cc1ccc(S[C@]2(C(=O)O)CC(=O)N(Cc3ccccc3C(F)(F)F)[C@@H]2c2ccc(CO)cc2)cc1,inactive
19,NCc1ccc(C(=O)O)cc1,inactive
20,CCCCCN1CC=C[C@]23O[C@@H]4/C=C/CCC(=O)N(C)[C@H](C)[C@@H](c5ccccc5)OC(=O)[C@@H]4[C@H]2C(=O)N(c2ccccc2Cl)[C@@H]3C1=O,inactive
21,COc1ccc(S(=O)(=O)Nc2ccc3c(c2)C(=O)N([C@H](C)CO)C[C@@H](C)[C@H](CN(C)S(=O)(=O)c2ccc(F)cc2)O3)cc1,inactive
22,Cc1cc(C)c(C)c(C(=O)O)c1C,inactive
23,C[C@H](CO)N1C[C@H](C)[C@H](CN(C)S(=O)(=O)c2ccc(Cl)cc2)Oc2ccc(NC(=O)CCCN(C)C)cc2CC1=O,inactive
24,COc1ccccc1CNC(=O)C[C@H]1CC[C@H]2[C@@H](COC[C@H](O)CN2C(=O)Nc2ccc(F)cc2)O1,inactive

# From the antibiotic and cytotoxicity screens of Wong et al. (2023)
